Data published in PubChem BioAssay AID1159580 (chemical genetic matrix, 2015).
Hit rate of the full screen: of about 5,500 compounds, about 2,000 (36%) were called active. Roughly 18% stayed inconclusive and do not appear here. Cut-off read from the data, not from the text of the source: active = normalized growth mostly below about 0.91 (no sharp cut-off); inconclusive = no clear call, values can overlap the other calls; inactive = mostly above about 0.92. This is one part of the list.

Assay: chemical genetic growth profiling, strain panel (AID 1159580);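 note: tested at 20 µM; growth read once vehicle control cultures reached saturation at 30 °C; 1 = growth at the plate median or of vehicle wells; lower values mean less growth of the strain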
Conditions: growth OD

Measured: normalized growth

CNC(=O)N(C)c1nnc(C(C)(C)C)s1
inactive: S. cerevisiae deletion strains, locus YJR075W, strain HOC1, hits give low values 1.02 | S. cerevisiae deletion strains, locus YKL009W, strain mrt4, hits give low values 1.04 | S. cerevisiae deletion strains, locus YKL068W, hits give low values 1.01 | S. cerevisiae deletion strains, locus YKL085W, strain MDH1 (second series), hits give low values 1.02 | S. cerevisiae deletion strains, locus YKL085W, strain MDH1, hits give low values 1.02 | S. cerevisiae deletion strains, locus YKL160W, strain elf1, hits give low values 0.992 | S. cerevisiae deletion strains, locus YKL190W, strain CNB1, hits give low values 1.01 | S. cerevisiae deletion strains, locus YKR001C, strain vps1, hits give low values 1.04 | S. cerevisiae deletion strains, locus YKR026C, strain gcn3, hits give low values 0.991 | S. cerevisiae deletion strains, locus YKR091W, strain srl3, hits give low values 0.974 | S. cerevisiae deletion strains, locus YLL001W, strain dnm1, hits give low values 0.988 | S. cerevisiae deletion strains, locus YLL026W, hits give low values 0.992 | S. cerevisiae deletion strains, locus YLL041C, strain sdh2, hits give low values 0.98 | S. cerevisiae deletion strains, locus YLR027C, strain aat2, hits give low values 0.973 | S. cerevisiae deletion strains, locus YLR039C, strain RIC1, hits give low values 1.07 | S. cerevisiae deletion strains, locus YLR058C, strain SHM2, hits give low values 1.01 | S. cerevisiae deletion strains, locus YLR102C, strain apc9, hits give low values 1.03 | S. cerevisiae deletion strains, locus YLR221C, strain rsa3, hits give low values 1.01 | S. cerevisiae deletion strains, locus YLR258W, strain gsy2, hits give low values 0.975 | S. cerevisiae deletion strains, locus YLR262C, strain YPT6 (second series), hits give low values 1.03 | S. cerevisiae deletion strains, locus YLR262C, strain YPT6, hits give low values 1.09 | S. cerevisiae deletion strains, locus YLR268W, strain sec22, hits give low values 1.02 | S. cerevisiae deletion strains, locus YLR320W, strain mms22, hits give low values 1.03 | S. cerevisiae deletion strains, locus YLR330W, strain CHS5, hits give low values 1.02 | S. cerevisiae deletion strains, locus YLR342W, strain FKS1 (second series), hits give low values 1.07 | S. cerevisiae deletion strains, locus YLR342W, strain FKS1, hits give low values 0.998 | S. cerevisiae deletion strains, locus YLR357W, strain rsc2, hits give low values 0.972 | S. cerevisiae deletion strains, locus YLR370C, strain arc18, hits give low values 0.983 | S. cerevisiae deletion strains, locus YLR371W, strain rom2, hits give low values 1.02 | S. cerevisiae deletion strains, locus YLR384C, strain iki3, hits give low values 1.01 | S. cerevisiae deletion strains, locus YLR418C, strain cdc73, hits give low values 1.09 | S. cerevisiae deletion strains, locus YML016C, strain PPZ1, hits give low values 1.01 | S. cerevisiae deletion strains, locus YML032C, strain rad52, hits give low values 1.01 | S. cerevisiae deletion strains, locus YML120C, strain ndi1, hits give low values 1.01 | S. cerevisiae deletion strains, locus YML124C, strain tub3, hits give low values 1.01 | S. cerevisiae deletion strains, locus YMR058W, strain fet3, hits give low values 0.977 | S. cerevisiae deletion strains, locus YMR078C, strain ctf18, hits give low values 1.02 | S. cerevisiae deletion strains, locus YMR125W, strain sto1, hits give low values 0.942 | S. cerevisiae deletion strains, locus YMR129W, hits give low values 0.998 | S. cerevisiae deletion strains, locus YMR205C, strain PFK2, hits give low values 0.969 | S. cerevisiae deletion strains, locus YMR223W, strain ubp8, hits give low values 1.02 | S. cerevisiae deletion strains, locus YMR231W, strain pep5, hits give low values 1.01 | S. cerevisiae deletion strains, locus YMR263W, strain SAP30, hits give low values 1.02 | S. cerevisiae deletion strains, locus YMR307W, strain GAS1, hits give low values 1.1 | S. cerevisiae deletion strains, locus YNL067W, strain RPL9B, hits give low values 1.02 | S. cerevisiae deletion strains, locus YNL071W, strain lat1, hits give low values 0.993 | S. cerevisiae deletion strains, locus YNL128W, strain TEP1, hits give low values 1.01 | S. cerevisiae deletion strains, locus YNL153C, strain GIM3, hits give low values 1.01 | S. cerevisiae deletion strains, locus YNL209W, strain ssb2, hits give low values 1.01 | S. cerevisiae deletion strains, locus YNL233W, strain BNI4, hits give low values 1.01 | S. cerevisiae deletion strains, locus YNL248C, strain rpa49, hits give low values 0.995 | S. cerevisiae deletion strains, locus YNL250W, strain rad50, hits give low values 1.02 | S. cerevisiae deletion strains, locus YNL271C, strain bni1, hits give low values 1.03 | S. cerevisiae deletion strains, locus YNL298W, strain CLA4, hits give low values 1.03 | S. cerevisiae deletion strains, locus YNL307C, strain MCK1, hits give low values 1.02 | S. cerevisiae deletion strains, locus YNL322C, strain KRE1 (second series), hits give low values 0.986 | S. cerevisiae deletion strains, locus YNL322C, strain KRE1, hits give low values 1.01 | S. cerevisiae deletion strains, locus YNR049C, strain mso1, hits give low values 0.974 | S. cerevisiae deletion strains, locus YNR052C, strain pop2, hits give low values 1.03 | S. cerevisiae deletion strains, locus YOL006C, strain TOP1, hits give low values 1.06 | S. cerevisiae deletion strains, locus YOL012C, strain htz1 1.29 | S. cerevisiae deletion strains, locus YOL147C, strain pex11, hits give low values 1.01 | S. cerevisiae deletion strains, locus YOR001W, strain rrp6, hits give low values 1.01 | S. cerevisiae deletion strains, locus YOR061W, strain CKA2, hits give low values 1.01 | S. cerevisiae deletion strains, locus YOR069W, strain VPS5, hits give low values 1 | S. cerevisiae deletion strains, locus YOR070C, strain gyp1, hits give low values 1 | S. cerevisiae deletion strains, locus YOR080W, strain dia2, hits give low values 0.998 | S. cerevisiae deletion strains, locus YOR083W, strain WHI5, hits give low values 0.991 | S. cerevisiae deletion strains, locus YOR106W, strain vam3, hits give low values 0.961 | S. cerevisiae deletion strains, locus YOR136W, strain idh2, hits give low values 1.01 | S. cerevisiae deletion strains, locus YOR144C, strain elg1, hits give low values 1.01 | S. cerevisiae deletion strains, locus YOR184W, strain ser1, hits give low values 1.04 | S. cerevisiae deletion strains, locus YOR265W, strain rbl2, hits give low values 0.994 | S. cerevisiae deletion strains, locus YOR270C, strain vph1, hits give low values 1.01 | S. cerevisiae deletion strains, locus YOR290C, strain snf2, hits give low values 0.959 | S. cerevisiae deletion strains, locus YOR316C, strain cot1, hits give low values 1.02 | S. cerevisiae deletion strains, locus YPL051W, strain arl3, hits give low values 1.01 | S. cerevisiae deletion strains, locus YPL055C, strain LGE1, hits give low values 1.03 | S. cerevisiae deletion strains, locus YPL078C, strain atp4, hits give low values 0.961 | S. cerevisiae deletion strains, locus YPL106C, strain sse1, hits give low values 1.02 | S. cerevisiae deletion strains, locus YPL240C, strain hsp82, hits give low values 0.994 | S. cerevisiae deletion strains, locus YPL241C, strain CIN2, hits give low values 1.02 | S. cerevisiae deletion strains, locus YPR119W, strain clb2, hits give low values 1.01 | S. cerevisiae deletion strains, locus YPR141C, strain kar3, hits give low values 1.02 | S. cerevisiae deletion strains, locus YPR163C, strain tif3, hits give low values 1.01 | S. cerevisiae deletion strains, locus YPR167C, strain met16, hits give low values 1.03 | S. cerevisiae deletion strains, strain wtn01, hits give low values 1.03 | S. cerevisiae strains, strain wild type, hits give low values 1.01
